# Source: PubChem BioAssay AID720690 (Broad Institute, 2013)
# Measured potencies and affinities stand elsewhere. Activity calls are given as the source filed them.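 The calls were made as follows: active = every repeat run showing a signal drop whose fitted half-maximal concentration is at most twice the top tested concentration; inconclusive = repeat runs disagree, or flat partial drop, or poor fit; inactive = the rest.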
# Assay: HEK293T cytotoxicity, dose response, cytotoxicity control for miR-122 modulator project, cell-based, activator set, cherry-pick (AID 720690)
# Conditions: HEK293T viability, CellTiter-Glo luminescence, 48 h; series mostly up to 26 µM
row,Structure (SMILES),outcome
1,CNC(=O)C[C@H]1CC[C@@H]2[C@@H](COc3ccc(NC(=O)C(C)C)cc3C(=O)N2C)O1,inactive
2,CN(C)C(=O)c1ccc(NC(=O)c2cc(-n3cnnc3)ccc2Cl)cc1,inactive
3,OCc1ccc(-c2nn(Cc3ccccc3)c3ccccc23)o1,inactive
4,CN1C(=O)c2cc(NC(=O)Cc3ccccc3)ccc2OC[C@H]2O[C@@H](CC(=O)NC3CCC3)CC[C@H]21,inactive
5,CCOc1cc(-c2nccc3cc(OC)c(OC)cc23)cc(OCC)c1OCC,inactive
6,COc1ccc(OC)c(Nc2cc(C)nc3ccc(C)cc23)c1,inactive
7,Cc1ccc(-c2ccc3c(c2)O[C@H](CN(C)C(=O)CC2CC2)[C@H](C)CN([C@@H](C)CO)S3(=O)=O)cc1,inactive
8,O=C(c1cccnc1)N1C[C@H]2[C@@H](c3ccccc31)[C@H](CO)N2C(=O)Nc1ccccc1,inactive
9,COC(=O)C[C@@H]1CC[C@H]2[C@@H](COc3ccc(NC(=O)c4ccc(C(F)(F)F)cc4)cc3C(=O)N2C)O1,inactive
10,C[C@H](CO)N1C[C@H](C)[C@@H](CN(C)CC2CCCCC2)OCCCC[C@H](C)Oc2ccc(NC(=O)Nc3cccc4ccccc34)cc2C1=O,inactive
11,COc1cc(C(=O)Nc2ccc(S(=O)(=O)N3CCCCC3C)cc2)cc(OC)c1OC (stereo unspecified),inactive
12,COCCN(C[C@@H]1[C@@H](c2ccccc2)[C@H](CO)N1C(=O)C1CC1)C(C)=O,inactive
13,O=C(c1ccccc1)N1C[C@H]2[C@@H](c3ccccc31)[C@@H](CO)N2C(=O)CN1CCOCC1,inactive
14,CC(C)C(=O)Nc1ccc2c(c1)C(=O)N(C)[C@@H]1CC[C@H](CC(=O)NCC3CC3)O[C@H]1CO2,inactive
15,C=CCNC(=S)NNC(=O)c1cccn(Cc2ccc(Cl)c(Cl)c2)c1=O,inactive
16,O=C(Nc1ccccc1)N1C[C@@H]2[C@H](c3ccccc31)[C@H](CO)N2C(=O)c1ccncc1,inactive
17,C/C=C/c1ccc([C@H]2[C@@H](CO)N[C@@H]2CN(C(=O)c2ccccc2F)C(C)C)cc1,inactive
18,C/C=C/c1ccc([C@@H]2[C@@H](CO)N[C@@H]2CN(C(=O)C2CCCC2)C(C)C)cc1,inactive
19,CN(C)CCCNC(=O)C[C@H]1CC[C@H]2[C@@H](COc3ccc(NC(=O)c4ccccc4F)cc3C(=O)N2C)O1,inactive
20,CN1C(=O)c2cc(NC(=O)c3cccs3)ccc2OC[C@@H]2O[C@@H](CC(=O)N3CCOCC3)CC[C@H]21,inactive
21,CN1C(=O)c2cc(NC(=O)Cc3ccccc3)ccc2OC[C@H]2O[C@@H](CC(=O)NC3CCC3)CC[C@@H]21,inactive
